Laboratory results published in PubChem BioAssay.
A number with no mark means an inactive call. The source made the active and inactive calls.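 The calls were made as follows: active = inhibition above 50%; inactive = the rest.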

Assay: HepG2 cytotoxicity, primary screen, cytotoxicity control for P. falciparum antimalarial project, cell-based, ATP luminescence (AID 2303);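 also: 0% = DMSO wells and 100% = digitonin-killed cells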
Details: HepG2 viability, 24-48 h, at 10 µM, hits give high values

Row | SMILES | inhibition
1 | CC[C@H](C)CNC(=O)c1ccnc(-c2ccc(CNCCCc3ccccc3)cc2)c1 | 17%
2 | CS(=O)(=O)c1ccc2nc(-c3cc(-c4ccc(OCCN5CCOCC5)cc4)cnc3N)[nH]c2c1 | 43%
3 | Cc1ccc2[nH]c3ccccc3c(=O)c2c1 | -4%
4 | Cc1ccc(-c2nnc3c4ccccc4c(C)nn23)cc1S(=O)(=O)N1CCN(CCO)CC1 | 16%
5 | Cc1cc(N2CCN(C3CCCCC3)CC2)nc2cccc(O)c12 | 12%
6 | CC(C)C[C@H](NC(=O)[C@H](Cc1ccccc1)NC(=O)CCN1C(=O)COc2ccc(C(=O)O)cc21)C(=O)NC(CC1CCCCC1)C(O)CC(=O)NCCCn1ccnc1 (some centres undefined) | -3%
7 | COc1c(C2=CCN(CCCCNC(=O)c3ccc(-c4ccc(C#N)cc4)cc3)CC2)c(C)cc2c1C(C)(C)CCC2(C)C | 18%
8 | Cc1cc(N2CCC(NS(=O)(=O)c3ccccc3)CC2)nc(Nc2cccc(C#N)c2)n1 | 52% (active)
9 | O=C(Nc1ccc(Cl)cn1)c1sc2ccccc2c1O | 2%
10 | Cc1ccc(NC(=O)NC2CCN(CCC(NC(=O)Cc3ccccc3)c3ccc(Cl)c(Cl)c3)CC2)cc1 (centres undefined) | 16%
11 | Cc1cc(N)c2cc(NC(=O)c3cccc4ccccc34)ccc2n1 | 18%
12 | Cc1cc(NCCCN2CCCC2=O)n2c(nc3ccccc32)c1C#N | 4%
13 | COc1ccc(F)cc1-c1cccc(CNC2CCN(CC3Cn4c(=O)ccc5ccc(F)c3c54)CC2)c1 (centres undefined) | 46%
14 | NC(=O)C1CCN(Cc2cccc(-c3cccc(-c4nc5ccc(C(F)(F)F)cc5[nH]4)c3)c2)CC1 | 16%
